Assay outcomes deposited in PubChem by several laboratories.
Shown are actives, neighbours in structure and some others; about 1.4% of the full set was active somewhere.
SSB-PriA inh: inhibitors of Klebsiella pneumoniae PriA binding to SSB C-terminal tail; AlphaScreen SSBct-PriA binding, biotinylated peptide; inhibition, % at 33 µM; 430,000 tested, 0.6% active; in the data active = inhibition mostly above about 37%, no sharp cut-off; inactive = mostly below about 20%;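 also: plate controls were negative control peptide for no effect and reference peptide for full effect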
Vc quorum ag: induces V. cholerae light production without autoinducers | V. cholerae BH1578 lux reporter, luminescence, 6 h | activation, % at 18.7 µM | 350,000 tested, 0.16% active; in the data active = activation mostly above about 9.7%, no sharp cut-off; inconclusive = no clear call, values can overlap the other calls; inactive = mostly below about 3.7%
PrPC surface inh: cell surface PrPC inhibition, primary TR-FRET screen. inhibition, % at 13.8 µM. TR-FRET read-out. 370,000 tested, 0.43% active; in the data active = inhibition above about 24%; also: 0% = median of the test wells and 100% = reference compound wells
PrP 5UTR inh: inhibition of PrP 5' UTR reporter expression. 340,000 tested, 0.35% active. inhibition, % (test concentration not listed). cell-based PrP 5' UTR mRNA reporter, plate reader. AID 488862; in the data active = inhibition above about 52%; also: 0 = median of the neutral control wells
FadD28 FP inh: blocks FadD28 binding to the bisubstrate probe | AID 588549 | inhibition, % at 12.5 µM | 360,000 tested, 0.22% active | fluorescence polarization; in the data active = inhibition above about 8.5%, passing the limit was not always enough; inconclusive = no clear call, values can overlap the other calls
Active calls of the source: *; ! = not active in a repeat.

Screening Cc1nc2c(=O)n(C)c(=O)nc-2n(C)n1 returned SSB-PriA inh 0, Vc quorum ag 0, PrPC surface inh 25*, PrP 5UTR inh -7 and FadD28 FP inh 3.
For Cc1cccc(NC(=O)CN2C(=O)S/C(=C\c3ccc(O)c([N+](=O)[O-])c3)C2=O)c1 the results were SSB-PriA inh 8, Vc quorum ag inactive, PrPC surface inh -7, PrP 5UTR inh 2 and FadD28 FP inh 85*.
For COc1ccc(C2C(C(C)=O)=C(C)N=c3s/c(=C\c4cc(C)n(C)c4C)c(=O)n32)c(OC)c1 (stereo unspecified) the results were Vc quorum ag inactive, PrPC surface inh -9, PrP 5UTR inh 5 and FadD28 FP inh 12*.
COc1cccc(-c2nnn(CC(N)=NO)n2)c1 was read as SSB-PriA inh -11.
Cc1ccc(-n2nnc3c(=O)n(CC(=O)Nc4cccc(F)c4)cnc32)cc1Cl was read as SSB-PriA inh -2.
Screening O=C(NCN1CCN(c2ccccc2F)CC1)c1ccccc1 returned SSB-PriA inh -16, Vc quorum ag inactive, PrPC surface inh 5, PrP 5UTR inh -4 and FadD28 FP inh -4.
Screening O=C(Nc1nc(-c2ccccn2)cs1)c1ccc(NC(=O)c2cccs2)cc1 returned SSB-PriA inh 97*.
For c1ccc(-c2nnc(-c3ccccn3)nn2)nc1 the results were SSB-PriA inh 68*, Vc quorum ag 0, PrPC surface inh -5, PrP 5UTR inh -25 and FadD28 FP inh -3.
`C=CCNc1nc(C(=O)OCC(=O)c2cccc(Br)c2)cs1` gave SSB-PriA inh 1, Vc quorum ag inactive, PrPC surface inh -1, PrP 5UTR inh -11 and FadD28 FP inh -3.
`CC1(C)Cc2ccccc2C(NN=Cc2ccc(Cl)cc2)=N1` gave SSB-PriA inh 2.
`O=c1[nH][nH]c2c(N=Cc3ccccc3O)ccc(F)c12` gave SSB-PriA inh 11, Vc quorum ag inactive, PrP 5UTR inh -18 and FadD28 FP inh 16*.
Screening O=C(CSc1cccc2cccnc12)Nc1cccc([N+](=O)[O-])c1 returned SSB-PriA inh 88*.
`COc1ccc(N2Cc3ccc(OC)c(OC)c3C2=O)cc1` gave SSB-PriA inh -7, Vc quorum ag inactive, PrPC surface inh -3, PrP 5UTR inh -62 and FadD28 FP inh -1.
Cc1nnc(NC(=O)CSc2ccc(-c3ccccn3)nn2)s1 was read as SSB-PriA inh 56*.
`COC(=O)[C@]1(Cc2ccccc2)N[C@H](CN(C)S(=O)(=O)c2ccc(-c3ccccc3)cc2)[C@@H]2C(=O)N(C)C(=O)[C@@H]21` gave SSB-PriA inh -4, Vc quorum ag 1, PrPC surface inh -16, PrP 5UTR inh -12 and FadD28 FP inh 11*.
CCN=C1S/C(=C\c2cc(OC)c(OC)c(OC)c2)C(=O)N1CC was read as SSB-PriA inh 11.
Screening CC(=O)c1ccc(OCc2cc(C(=O)N(C)Cc3ncc(C)[nH]3)no2)cc1 returned SSB-PriA inh -6, Vc quorum ag 0, PrPC surface inh -1, PrP 5UTR inh -18 and FadD28 FP inh 1.
Screening CC(=O)OC1C(=O)OCC23CCC4(C)OC4C2OC2CC(OC(=O)/C=C/C=C/C(=O)OCCC1C)C3(C)C21CO1 (stereo unspecified) returned SSB-PriA inh -24.
`O=C(NCc1ccco1)c1cc(C2CC2)n(C2CCS(=O)(=O)C2)n1` (stereo unspecified) gave SSB-PriA inh 0.
Screening CCOC(=O)C1=C(C)NC2=C(C(=O)c3ccccc32)C1c1ccc(O)cc1 (stereo unspecified) returned SSB-PriA inh 52*, Vc quorum ag -4, PrPC surface inh -45, PrP 5UTR inh -6 and FadD28 FP inh inconclusive.
CC(=O)N1N=C(c2ccc([N+](=O)[O-])cc2)CC1c1ccccc1Cl (stereo unspecified) was read as SSB-PriA inh 45*, Vc quorum ag -1, PrPC surface inh -28, PrP 5UTR inh -23 and FadD28 FP inh -3.
Screening O=C1C(=Cc2ccco2)CCC1=Cc1ccco1 returned SSB-PriA inh 33, Vc quorum ag 1, PrPC surface inh -5, PrP 5UTR inh -8 and FadD28 FP inh 13*.
Screening CCN(CC)c1ccc(/C=C(\C#N)C(=O)c2ccc(Br)cc2)cc1 returned SSB-PriA inh -60, Vc quorum ag 0, PrPC surface inh 0, PrP 5UTR inh -19 and FadD28 FP inh 28*.
`C[C@@H]1Cc2c(O)c(O)cc(O)c2C(=O)O1` gave SSB-PriA inh -2, Vc quorum ag -1, PrP 5UTR inh -5 and FadD28 FP inh -1.
Cc1cc(NS(=O)(=O)c2ccc(Nc3nc(-c4sc(N)nc4C)cs3)cc2)no1 was read as SSB-PriA inh 59, Vc quorum ag inactive, PrP 5UTR inh 5 and FadD28 FP inh 55*.
Nc1ccc(C(=O)Nc2ccc3c(O)cc(S(=O)(=O)O)cc3c2)cc1 was read as SSB-PriA inh -6, Vc quorum ag inactive, PrPC surface inh 8, PrP 5UTR inh -5 and FadD28 FP inh 15*.
Screening O=C(Nc1nnc(Cc2cccs2)o1)c1ccccc1Cl returned SSB-PriA inh 3.
CCN(c1ccc(NS(=O)(=O)c2cc(Cl)ccc2Cl)cc1)C(C)C was read as SSB-PriA inh 40*, Vc quorum ag inactive, PrPC surface inh 4, PrP 5UTR inh -17 and FadD28 FP inh -2.
COc1ccc(/C=N/NC(=O)CSc2nnc(CCCc3ccc(OC)c(C)c3)o2)cc1 was read as Vc quorum ag 33*, PrPC surface inh 3, PrP 5UTR inh -23 and FadD28 FP inh 0.
`CC(C)S(=O)(=O)c1ccc(CC(=O)NCCc2csc3nc(-c4ccccc4F)nn23)cc1` gave SSB-PriA inh -6.
COc1cccc(N2CCN(c3ncnc4c3[nH]c3ccc(F)cc34)CC2C)c1 (stereo unspecified) was read as SSB-PriA inh 42*, Vc quorum ag 0, PrPC surface inh 85*, PrP 5UTR inh -20 and FadD28 FP inh -4.
For CC1(C)Cc2cccc(OCC(=O)NCCn3nc(-c4cccnc4)n(C4CC4)c3=O)c2O1 the results were SSB-PriA inh 1.
Screening CN1CCN(c2oc(-c3ccccc3)nc2S(=O)(=O)c2ccc(Br)cc2)CC1 returned SSB-PriA inh 39*, Vc quorum ag -1, PrP 5UTR inh -12 and FadD28 FP inh -5.
O=C(CSc1ccc(-c2ccccc2)nn1)N1CCCc2ccccc21 was read as SSB-PriA inh -16, Vc quorum ag inactive, PrPC surface inh -3, PrP 5UTR inh -23 and FadD28 FP inh -2.
`Cc1ccc(S(=O)(=O)c2ccc([N+](=O)[O-])cn2)cc1` gave SSB-PriA inh -1, Vc quorum ag inactive, PrPC surface inh 70*, PrP 5UTR inh -2 and FadD28 FP inh 0.
`COc1cccc2sc(N(Cc3ccccn3)C(=O)c3cccc(S(=O)(=O)C(C)C)c3)nc12` gave SSB-PriA inh 1.
`CC(C)(C)c1ccc(-c2nnc3sc(-c4ccccn4)nn23)cc1` gave SSB-PriA inh 46*, Vc quorum ag 0, PrPC surface inh 0, PrP 5UTR inh 26 and FadD28 FP inh -6.
`O=C(Nc1ccc2c(c1)CN(C(=O)C1CC1)CC2)c1ccccc1C(F)(F)F` gave SSB-PriA inh 2.
`O=C(Cn1c(=O)oc2cc(S(=O)(=O)N3CCCC3)ccc21)NC1CCCCC1` gave SSB-PriA inh -13, Vc quorum ag 0, PrPC surface inh -2, PrP 5UTR inh 6 and FadD28 FP inh 0.
Screening Cc1nc(CNS(=O)(=O)c2cccc(F)c2)cs1 returned SSB-PriA inh -24, Vc quorum ag 5, PrPC surface inh 6, PrP 5UTR inh -10 and FadD28 FP inh -2.
For O=c1[nH]c(-c2ccccn2)nc2ccccc12 the results were SSB-PriA inh 42*, PrPC surface inh 0, PrP 5UTR inh -34 and FadD28 FP inh -2.
For CCCN1CCCc2cc(CCNS(=O)(=O)Cc3ccc(F)cc3)ccc21 the results were SSB-PriA inh 77*.
For CN(C)/C=C/C(=O)c1ccc([N+](=O)[O-])c(CS(=O)(=O)c2ccc(Cl)cc2)c1 the results were SSB-PriA inh 1, Vc quorum ag inactive, PrPC surface inh -7, PrP 5UTR inh -20 and FadD28 FP inh 18*.
